# Test results reported in US20230313203, “FLUOROARABINO NUCLEIC ACID (FANA) […] THAT BIND SARS-2 RECEPTOR BINDING DOMAIN AND BLOCK BINDING TO THE ACE2 […] RECEPTOR” (University of Maryland, College Park, published 2023).
# Potency and affinity values are given separately.
# Molecular target: SARS-CoV-2 spike receptor binding domain (Wuhan) (SARS-CoV-2, UniProt P0DTC2 P0DTC2:319-541)
# Assay: inhibition
# Settings: XNA; first 20 nt DNA, rest FANA (SEQ ID NO 3)
sequence,measurement,value
AAAAGGTAGTGCTGAATTCGUCGAACUAAUCCGAAUUGAUGGCAUAAAAAGCAUGUUUAGUUCGCUAUCCAGUUGGCCU,binding signal,~3 fold weaker
